TGFb inhibitor = qHTS for Inhibitors of TGF-b. HepG2 CAGA-GFP TGF-b/SMAD3 reporter, GFP fluorescence, 18 h; TGF-beta stimulated, 500 pg/mL final. Potency, µM (top dose mostly 46.1 µM), for the others: at the highest dose activity, negative = inhibition, actives largely listed as inhibitors. actives 1.2% (n = 410,000). AID 588855, 2011; also: potency is read from the fitted curve at half-maximal effect; % is scaled to controls: 0 for no effect and ±100 for the full control effect; nearly all actives have a fitted effect of over 65% in size
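Using HEPG2 CAGA-GFP reporter cells at 1000 cells/well, we pinned test compounds, stimulated with recombinant TGF-beta (500 pg/mL final) and measured total well GFP after 18 h.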
DT40 TDP1 CPT = qHTS for Inhibitors of human tyrosyl-DNA phosphodiesterase 1 (TDP1): qHTS in cells in presence of CPT | Potency, µM (highest dose often 46.2 µM), inactives show at the top dose activity change, negative = growth inhibition, most hits filed as inhibitors | chicken DT40 Tdp1-/-;hTDP1 cells + 20 nM CPT, ATP luminescence, 48 h | actives 12% (n = 420,000); also: potency is read from the fitted curve at half-maximal effect; % is scaled to controls: 0 for no effect and ±100 for the full control effect; nearly all actives have a fitted effect of over 55% in size
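Chicken DT40 Tdp1-/- cells complemented with human TDP1, 400 cells/well, exposed to compounds plus 20 nM camptothecin for at least 48 h at 37 C; viability read as ATP content by CellTiter-Glo luminescence.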
IL-1B inflam inh = qHTS for Inhibitors of Inflammasome Signaling: IL-1-beta AlphaLISA Primary Screen; THP-1 LPS/ATP IL-1B secretion, AlphaLISA, 16 h; active compounds read low; activity change, % at 57.5 µM; actives 4.7% (n = 360,000); AID 743279, 2014; in the data active = activity change below about -50%; inconclusive = mostly about -30% to -49%; also: % is scaled to controls: 0 for no effect and ±100 for the full control effect
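THP-1 cells pretreated 1 hr with compounds (up to 57.5 uM final), then stimulated with LPS (250 ng/mL final) plus ATP (1.25 mM final); secreted IL-1B measured by AlphaLISA after 16 hr, decreased signal indicating inhibition.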
HepG2 tox = qHTS for Inhibitors of TGF-b: Cytotox Counterscreen. Potency, µM (doses to about 46.1 µM), for the others: at the highest dose activity change, negative = cytotoxicity, hits mostly cytotoxic. actives 0.76% (n = 410,000). HepG2 CAGA-GFP viability, ATP luminescence, 18 h; also: potency is read from the fitted curve at half-maximal effect
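HepG2 CAGA-GFP cells (1000/well, DMEM with 1% FBS) received compound, then TGF-beta at 500 pg/mL final, and were incubated 18 hours at 37 degrees C. Viability was read by CellTiter-Glo luminescence. Media-only wells were set as complete cell-killing and DMSO as no toxicity.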
TDP1 block = qHTS Assay for Inhibitors of Tyrosyl-DNA Phosphodiesterase (TDP1). AID 485290, 2010. actives 0.28% (n = 350,000). recombinant TDP1, AlphaScreen DNA substrate cleavage. Potency, µM (titrated, usually from 130 µM), for inactives: at the highest dose activity change, negative = inhibition, most hits filed as inhibitors; also: potency is read from the fitted curve at half-maximal effect; % is scaled to controls: 0 for no effect and ±100 for the full control effect; nearly all actives have a fitted effect of over 40% in size
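Recombinant human Tdp1 (E. coli-expressed, 1 nM final) preincubated with compounds 15 min at room temperature, then 5'-biotin/3'-phosphotyrosine-FITC DNA substrate (15 nM final) added for 5 min. AlphaScreen beads (10 ug/ml final) added 10 min; cleavage lowers signal.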
TDP1 cell noCPT = qHTS for Inhibitors of human tyrosyl-DNA phosphodiesterase 1 (TDP1): qHTS in cells in absence of CPT | actives 15% (n = 420,000) | DT40 Tdp1-/- hTDP1 cells, no CPT, ATP luminescence, 48 h | AID 686978, 2013 | Potency, µM (series often up to 46.2 µM), inactives show at the top dose activity change, negative = growth inhibition, actives largely listed as inhibitors; also: potency is read from the fitted curve at half-maximal effect; % is scaled to controls: 0 for no effect and ±100 for the full control effect; nearly all actives have a fitted effect of over 55% in size
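Growth kinetics read by CellTiter-Glo luminescence after ≥48 hr at 37 °C. Cells: DT40 Tdp1-/- stably carrying human TDP1, 400 per well, compound exposure in the absence of CPT (DMSO vehicle).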
An asterisk follows results filed as active; u = inconclusive; x = not tested or not shown; [ ] = remark or other dose. Most compounds without a hit are left out; they make up all but 18% or so of the library. Unless noted, calls follow the shape of the dose curve; as a rule, active = well fitted curve in the direction sought with a large enough effect; inconclusive = small, poorly fitted or top-dose-only effect, or another doubt; inactive = no such curve, though single readings can be large; an effect the other way counts as inactive or inconclusive.

SMILES	TGFb inhibitor	DT40 TDP1 CPT	IL-1B inflam inh	HepG2 tox	TDP1 block	TDP1 cell noCPT
CCc1cccc2c(C(=O)CCl)c[nH]c12	-2%	15µM*	-95*	-33%	5%	21µM*
COc1ccc(OC)c(-c2csc(NC(=O)Cc3cccs3)n2)c1	u	-7%	-17	3%	5%	u
O=C(NCc1ccco1)c1ccc2c(c1)N(Cc1cccc(Cl)c1)C(=O)c1ccccc1S2(=O)=O	-21%	u	x	-20%	4%	u
CCCS(=O)(=O)N1CCC(N2CCN(Cc3ccc(F)cc3)C(=O)C2=O)CC1	-3%	-5%	x	-5%	-1%	0%
CC(CCc1ccccc1)NC(=O)/C=C/c1ccc(Cl)cc1 (stereo not given)	u	6%	-79*	-14%	3%	-20%
CCCCNc1c(-c2ccc(OC)c(SC3CCCCC3)c2)nc2cnccn12	u	u	-70*	11µM*	-9%	u
COc1ccccc1N1C(=O)N(CC(=O)C(C)(C)C)c2ccccc2S1(=O)=O	2%	-22%	6	2%	-3%	u
COc1ccccc1CNC(=O)c1cccc(S(=O)(=O)N(C)c2ccccc2)c1	-9%	26µM*	-5	-77%	1%	u
CC1Cc2ccccc2C[N+]1(C)CC(=O)c1ccc(I)cc1 (stereo not given)	8%	10µM*	x	16%	x	14µM*
CC(C)CSc1nnc(CNC(=O)c2ccccn2)n1C	x	4%	x	x	x	-7%
Cc1coc2c(C)c3oc(=O)c(CC(=O)NCc4ccccc4)c(C)c3cc12	-3%	5.8µM*	x	-8%	0%	4.6µM*
O=[N+]([O-])c1ccccc1S(=O)(=O)NC1CCCCCCC1	-17%	-22%	4	-14%	x	16µM*
COc1ccc(Cl)cc1NC(=O)COC(=O)c1cc(C)oc1C	-20%	u	-28	-20%	-1%	3.3µM*
COc1ccc(NC(=O)N(C)[C@H]2C[C@H]3c4[nH]c5ccc(-c6cccc(C)c6)cc5c4CCN3C[C@H]2[C@H](C)O)cc1	u	u	-29	-121%	x	16µM*
O=C(Nc1cc(S(=O)(=O)N2CCOCC2)ccc1Cl)c1cc2ccccc2o1	7%	u	-75*	0%	-3%[56.1 µM]	u
CS(=O)(=O)c1ccc(C(=O)OCc2nnc(-c3ccccc3)o2)cc1[N+](=O)[O-]	u	3.7µM*	-70*	-62%	8%	10µM*
Cc1ccc(SC2=NS(=O)(=O)c3ccccc32)c(C)c1	-22%	1.4µM*	x	-11%	1%	1.3µM*
O=C1[C@H]2[C@H]3[C@H](O)[C@H](O)C/C(=N/OC[C@@H](O)COCc4ccco4)[C@H]3CC[C@@H]2C(=O)N1Cc1ccc2c(c1)OCO2	x	x	x	x	10%[21 µM]	x
N#Cc1c(-n2ncnc2-c2ccc(F)cc2)sc2c1CCCCC2	5%	1%	x	0%	5%[12.3 µM]	-23%
CCOC(=O)C1=CCN(S(=O)(=O)c2ccccc2C)C1c1cccc(Br)c1 (stereo not given)	u	u	42	-34%	x	21µM*
CCN1CCN(C(=O)c2ccc3c(c2)N(Cc2cc(C)ccc2C)C(=O)c2ccccc2S3=O)CC1 (stereo not given)	u	18µM*	x	-41%	3%	16µM*
NS(=O)(=O)c1ccc(S(=O)(=O)N2CCCC2)cc1	-1%	-26%	-6	-1%	0%	-19%

Screens (PubChem BioAssay)
